High-throughput results (PubChem)
TRHR PAM: allosteric enhancers of human TRH receptor. 360,000 compounds, 0.66% hits. enhancement, % at 2 µM. AID 493056. TRHR cells, fluo-8 calcium fluorescence, EC20 TRH enhancement. P34981; in the data active = enhancement above about 30%; note: 0% is about no effect
Target sequence (P34981 whole entry, looked up): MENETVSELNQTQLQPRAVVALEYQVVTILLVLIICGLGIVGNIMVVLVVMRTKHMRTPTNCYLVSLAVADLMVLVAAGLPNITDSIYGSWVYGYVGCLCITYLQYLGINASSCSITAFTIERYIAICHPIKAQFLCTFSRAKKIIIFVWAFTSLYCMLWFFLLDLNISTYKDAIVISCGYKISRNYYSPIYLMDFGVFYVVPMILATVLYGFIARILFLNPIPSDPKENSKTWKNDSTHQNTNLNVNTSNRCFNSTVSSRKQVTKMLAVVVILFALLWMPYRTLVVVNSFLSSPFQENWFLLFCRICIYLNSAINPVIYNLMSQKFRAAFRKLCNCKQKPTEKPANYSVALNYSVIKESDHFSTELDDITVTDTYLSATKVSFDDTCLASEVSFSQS
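TRHR-expressing cells loaded with fluo-8 calcium dye were read kinetically (ex 480/em 530) during compound addition, then stimulated with an EC20 of TRH (10 nM final). Enhancement of the Gq-mediated intracellular calcium response was scored.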
D1 PAM: enhances dopamine response at the human D1 receptor. potentiation, % at 10 µM. P21728. AID 504651. 360,000 compounds, 0.036% hits. HEK293 TREx D1 cells, calcium flux, dopamine EC20 potentiation; in the data active = potentiation above about 30%; note: 0% is about no effect
D1 antag: blocks dopamine activation of the human D1 receptor; HEK293 TREx D1 cells, calcium flux, dopamine EC80; hits give low values; 360,000 compounds, 3.2% hits; activity change, negative = inhibition, % at 10 µM; in the data active = activity change below about -30%; note: % is set by controls: 0 for no effect and ±100 for the full control effect
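Compound effects on dopamine-evoked calcium signalling were measured in tetracycline-induced HEK293 Trex D1 cells. Dopamine at EC80 followed a 180 s compound pre-read, and fluorescence was tracked kinetically for 180 s more.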
TRHR agonist: activates the human TRH receptor. TRHR cells, calcium flux fluo-8, FDSS agonist mode. activation, % at 2 µM. 360,000 compounds, 0.18% hits; note: 0% is about no effect
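Read-out: compound-evoked intracellular calcium rise in TRHR cells, fluo-8 dye, kinetic FDSS fluorescence at 1 s/cycle following a 10-cycle baseline. Cells cultured overnight before dye loading (30 min–1.5 h, RT).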
D1 agonist: agonists of human D1 dopamine receptor; 360,000 compounds, 1% hits; HEK293 T-REx D1 cells, calcium flux, agonist mode; AID 504660; activation, % at 2 µM; note: 0% is about no effect
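Agonism was scored from calcium flux recorded over 180 s (1 read/s) after pintool compound addition, following a 10-cycle baseline. Cells were inducible force-coupled HEK293 TREx D1, plated overnight at 30 C and loaded with no-wash calcium dye.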
The depositor's hits bear a star; . = not tested or not shown; ! = a repeat was not active. The list is not random: actives were taken first. Their share in the collection is about 4.7%. Cut-off read from the data, not from the text of the source, unless noted: active = activation above about 30%; inactive = the rest.

SMILES	TRHR PAM	D1 PAM	D1 antag	TRHR agonist	D1 agonist
Cc1ccc(S(=O)(=O)NC(C(=O)Oc2ccc3c(C(F)(F)F)cc(=O)oc3c2)c2ccccc2)cc1 (stereo not given)	9	-6	-9	13	57*
COc1ccc(-c2nn3c(-c4ccccc4)nnc3s2)cc1	-9	-2	-31*	-1	1
O=C(NCc1ccccc1)c1ccc(Cl)cc1	-2	-1	-2	0	2
CCN(CCN(C)C)C(=O)C1CCN(S(=O)(=O)c2c(C)noc2/C=C/c2ccccc2F)CC1	-2	-7	-37*	2	28
Cc1ccc(-n2ncc3c(NCCCn4ccnc4)ncnc32)cc1	31*	-1	-13	0	-3
COc1cccc(NC(=O)CCC(=O)Nc2cccc(OC)c2)c1	2	-1	-31*	0	5
Cc1cc(-c2ccc(C)c(S(=O)(=O)NCC3CCN(Cc4ccc(F)cc4)CC3)c2)on1	1	-7	-33*!	0	9
Cc1ccccc1C(=O)c1cccn1CC(=O)NCCCN1CCCCC1	-1	0	15	0	-1
NC(=O)c1ccc(Oc2ccc(Cl)c3ccccc23)c([N+](=O)[O-])c1	31*	-5	2	0	2
CCOC(=O)C1CCCN(C2=NC(=O)/C(=C/c3ccc(N(C)C)cc3)S2)C1 (stereo not given)	11	-7	3	21	60*
CN(CC(=O)Nc1ccc(F)c(F)c1F)c1ncnc2sccc12	-6	-11	-9	0	8
CS(=O)(=O)C1=NSC2=NC(=O)/C(=C\c3ccc(OC(=O)c4ccco4)c(Br)c3)C(=N)N21	-1	4	-10	-1	3
O=C(c1ccc(Cl)c(S(=O)(=O)N2CCOCC2)c1)N(Cc1ccco1)Cc1cccs1	-4	-5	-1	0	4
O=C(NC(NC(=S)N1CCOCC1)C(Cl)(Cl)Cl)c1ccc(Cl)cc1 (stereo not given)	-3	-10	-20	1	18
Cc1nn(C)cc1C(C)Nc1nc2nonc2nc1N1CCCCC1 (stereo not given)	33*	0	-4	-1	2
COc1ccc(CCNC(=O)Cn2nc(C)c3c(C)n(-c4ccc(C)cc4)nc3c2=O)c(OC)c1	-8	-2	-43*	-1	2
CCOc1cccc(Oc2ncccc2C(=O)/C(C#N)=C/N(C)C)c1	-4	-3	-38*	0	3
Cc1ccc(-c2nnc(Nc3ccc4c(c3)OCO4)c3ccccc23)cc1S(=O)(=O)NCCO	16	-6	-34*	0	1
COc1cc(CNC(=O)c2ccc3c(c2)N(C)C(=O)C2CCCCN32)cc(OC)c1OC (stereo not given)	-9	-2	-5	0	0
CCc1nc(CNC(=O)C2CCC(=O)N(Cc3cccc(OC)c3)C2)no1 (stereo not given)	-3	-1	-1	1	0
Nc1c2c(nc3ccn(-c4ccccc4)c(=O)c13)CCCCC2	2	-10	-35*	0	0
O=C(NCCc1ccccc1)C(=O)NCC1(c2ccccc2)CCCC1	3	-8	-31*	2	9
Cc1ccc(CS(=O)Cc2ccc(C(=O)NCc3ccccc3Cl)o2)cc1 (stereo not given)	-3	8	10	0	-1
CC1(C)O[C@H]2[C@@H](O1)[C@@H](C(=O)Nc1cc(F)ccc1F)O[C@@H]1OC(C)(C)O[C@@H]12	0	-2	8	0	-1
COc1ccc(OC)c(CCNc2ncnc3onc(-c4ccc(F)cc4)c23)c1	10	-3	-32*	-1	33*
SMILES	TRHR PAM	D1 PAM	D1 antag	TRHR agonist	D1 agonist
CCc1ccc(NC(=S)N2CCN(c3cccc(OC)c3)CC2)cc1	13	-5	-31*	-1	9
NC(=O)c1c(NC(=O)CS(=O)(=O)c2ccc(Cl)cc2)sc2c1CCCC2	1	-2	.	-1	0
CCCSc1ncnc2c1c(-c1ccccc1)cn2-c1ccccc1OC	-2	5	3	0	5
CCN1CCN(CCCOc2ccccc2-c2ccccc2)CC1	27	-4	-9	1	17
O=[N+]([O-])c1ccc(O)c(-c2ccnc3cc(-c4ccccc4)nn23)c1	-2	-2	19	5	13
COC(=O)c1c(NC(=O)CCCOc2ccccc2C)sc2c1CCC2	1	-1	-7	1	4
CCOc1cc(C(=O)Nc2ccc3nc(N4CCN(C)CC4)cc(C)c3c2)cc(OCC)c1OCC	3	0	-34*	0	0
CC(C)(C)c1ccc(C(=O)NC(=S)Nn2cnnc2)cc1	3	-4	-32*	0	2
COC(=O)CN1C(=O)CSc2ccc(S(=O)(=O)Nc3c(C)cc(C)cc3C)cc21	-1	-2	2	-1	2
COc1ccc(C)cc1Nc1n[n+](-c2ccccc2)c(-c2c(OC)ccc3ccccc23)s1	6	-13	-91*	0	46*
CN1CCN(C(=O)C2CCCN(S(=O)(=O)c3ccc(Cl)cc3)C2)CC1 (stereo not given)	-3	-9	0	0	6
O=[N+]([O-])c1ccc(NC2CCCC2)cc1	2	3	-17	0	9
Cc1cc(OCC(=O)Nc2cccnc2)c2c(C)c(C)c(=O)oc2c1	1	-20	-37*	0	3
CCOC(=O)c1c(N2C(=O)Nc3ccccc3N2O)n[nH]c1-c1cccc(Cl)c1	9	-6	-1	0	-2
CCCn1c(=O)c2sccc2n2c(CCCC(=O)NCc3cccnc3)nnc12	-8	1	-15	1	1
COC(=O)/C(=C\C=C\c1ccccc1)NC(=O)c1ccccc1	-4	-5	-30*	0	0
CCc1ccc(-c2nc(CN3CCCC(C(=O)O)C3)c(C)o2)cc1 (stereo not given)	5	.	2	0	4
COc1ccc(CNC(=O)CSCc2c(F)cccc2Cl)cc1	-2	1	18	-1	5
O=[N+]([O-])c1ccccc1N/N=C/c1c[nH]c2ccccc12	0	-5	-71*	-1	6
CCC(=O)N1c2ccccc2CC1C(=O)NCCCN1CCN(c2cccc(Cl)c2)CC1 (stereo not given)	3	-1	-53*	-1	1
CCOC(=O)C1CCCN(S(=O)(=O)c2ccc3[nH]c(=O)oc3c2)C1 (stereo not given)	-2	0	-41*	0	1
COc1ccc(NC(=O)Nc2cccc([N+](=O)[O-])c2)cc1Cl	-1	-20	-57*	3	20
CC(C)CNC(=O)C(=O)Nc1c2c(nn1-c1ccccc1)CS(=O)(=O)C2	6	3	.	-1	0
O=[N+]([O-])c1ccc(-c2ccc(/C=N/c3c(-c4ccco4)nc4ccccn34)o2)c(Cl)c1	3	-2	-11	0	0
CCC(=O)N(C(=O)CC)N1CCN(c2ccncc2S(=O)(=O)N2CCCCC2)CC1	-4	-2	-8	1	1
